Reference: PubChem BioAssay AID1259313 (Sanford-Burnham Center for Chemical Genomics, 2017)
In all, about 340,000 compounds went through this assay and about 8,500 (2.5%) were called active. This is one part of a sample in which actives are shown more often than they occur.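 Rule for the calls: active = melting temperature shift of at least 10% of the positive control shift, at one fixed dose; inactive = the rest.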

Tested on: Glutamate receptor ionotropic, NMDA 3A (GRIN3A) ligand-binding domain
Assay: binders of NR3A ligand-binding domain, primary screen, biophysical, differential scanning fluorimetry, uHTS (AID 1259313)
Conditions: NR3A LBD differential scanning fluorimetry, at 25 µM, active compounds read high, 0% = protein alone, 100% = glycine-bound protein

| Compound | Tm shift relative to glycine control |
| --- | --- |
| NNc1nc2c(Cl)cccc2s1 | -0.09% (inactive) |
| CC1CN(/C=C/C(=O)C(F)(F)F)CC(C)O1 (stereo not given) | 0.33% (inactive) |
| Cc1nc2ccccn2c(=O)c1NC(=O)c1cccs1 | 2.62% (inactive) |
| COCC(C)N=CC1=C(O)CC(C)(C)CC1=O (stereo not given) | 1.32% (inactive) |
| O=C(NCc1cccs1)c1cc(-c2ccccn2)nc2ccc(Br)cc12 | -0.39% (inactive) |
| CCOc1ccc(NC(=O)CCCCCN2C(=O)[C@@H]3Cc4ccccc4CN3C2=O)cc1 | -0.91% (inactive) |
| COc1cccc(OC)c1C(=O)Nc1sc2c(c1C(N)=O)CCCC2 | -0.3% (inactive) |
| COc1ccc(-c2cc(C(=O)N3CCN(Cc4ccc5c(c4)OCO5)CC3)on2)cc1OC | -2.25% (inactive) |
| Cc1cc(Nc2ccc(Br)cc2)nc2ccccc12 | 45.6% (active) |
| Cc1c(Cl)c([N+](=O)[O-])nn1CC(=O)NCCCN1CCOCC1 | -0.8% (inactive) |
| Cc1ccc(NC(=S)Nc2ccc(F)cc2)cc1 | -4.68% (inactive) |
| COc1ccc(-c2csc3ncnc(N4CCN(S(=O)(=O)c5cccc(F)c5)CC4)c23)cc1 | -1.02% (inactive) |
| O=C(NN=Cc1ccccc1O)C(=O)NN=Cc1ccccc1O | -0.25% (inactive) |
| CCN(CC)C(=O)CSc1nnc(CNc2ccc(F)cc2)n1Cc1ccco1 | 1.69% (inactive) |
| Cc1ccc(C)c(OCc2cc(C(=O)N3CCN(c4cnccn4)CC3)no2)c1 | 4% (inactive) |
| CCc1ccccc1N(CC(=O)NCC1CCCO1)C(=O)CCC(=O)Nc1nccs1 (stereo not given) | -2.76% (inactive) |
| O=C(/C=C/c1ccco1)Nc1ccc(Oc2ccccc2)cc1 | 2.36% (inactive) |
| CC(=O)c1c(Nc2ccccc2)sc(C(=O)c2ccccc2)c1C | 13.4% (active) |
| COc1ccc(CCNC(=O)COC(=O)c2ccc[nH]c2=O)cc1 | -2.27% (inactive) |
| COCCCNC(=S)N(Cc1ccccc1)Cc1ccc(F)cc1 | 0.84% (inactive) |
| Cc1ccc(C(=O)c2ccc(N3CCN(C)CC3)c([N+](=O)[O-])c2)cc1 | -4.39% (inactive) |
| COCc1nnc(NC(=O)c2ccc3c(c2)OCO3)s1 | -0.5% (inactive) |
| CC(=O)Nc1ccc(NC(=O)c2ccc3c(c2)C(=O)N(c2ccccc2C)C3=O)cc1 | -0.29% (inactive) |
| COc1cc(C(=O)Nn2c(CC(C)C)nc3ccccc3c2=O)cc(OC)c1OC | -0.54% (inactive) |
| CSc1nsc(SCC(=O)Nc2cc(C(=O)O)ccc2C)n1 | 1.25% (inactive) |
| O=C(Nc1nnc(SCc2c(Cl)cccc2Cl)s1)C1CCCO1 (stereo not given) | 1.89% (inactive) |
| CCOC(=O)C1CCN(C(=O)CN2C(=O)NC(C)(c3ccc4cc(OC)ccc4c3)C2=O)CC1 (stereo not given) | 0.17% (inactive) |
| COC(=O)C1NN=C(C(=O)c2ccc(Br)cc2)C1c1cccc(Br)c1 (stereo not given) | -3.88% (inactive) |

| Compound | Tm shift relative to glycine control |
| --- | --- |
| Cc1cc(=O)oc2cc(OCCC[n+]3ccccc3)ccc12 | -1.47% (inactive) |
| Cc1ccc(-n2ncc3c(N4CCN(c5ccc(F)cc5)CC4)ncnc32)c(C)c1 | 10.6% (active) |
| O=C(Cc1cccs1)N/N=C/c1ccc(OCc2ccccc2)cc1 | 2.17% (inactive) |
| COCC(C)NC(=O)CSc1nc2nn(-c3ccccc3)c(=O)c-2c2n1CCCCC2 (stereo not given) | -0.39% (inactive) |
| COc1ccc(-c2ccc3c(c2)C2CC3CCN2CCC#N)cc1 (stereo not given) | 0.87% (inactive) |
| OCCNc1nc(Nc2ccc(Cl)c(Cl)c2)nc2ccccc12 | 15.3% (active) |
| Cc1ccc2c(c1)N(CC(=O)N(Cc1ccccn1)Cc1ccco1)C(=O)C(C(C)C)O2 (stereo not given) | 0.17% (inactive) |
| O=C(/C=C/c1ccco1)Nc1cccc(-c2nc3ccccc3[nH]2)c1 | 22.5% (active) |
| Cc1c(CC(=O)NCCCCCC(=O)O)c(=O)oc2cc3occ(-c4ccccc4)c3cc12 | -0.98% (inactive) |
| Cc1ccc(NC(=O)Nc2cc(-c3ccccc3)nn2C)cc1Cl | 47.8% (active) |
| COc1ccc2nc(SCC(=O)Nc3c(C)cc(C)cc3C)[nH]c2c1 | 2.89% (inactive) |
| Cc1cccc(-n2c(C)cc(/C=N\NC(=O)c3cccs3)c2C)c1 | 11.5% (active) |
| CCc1cc(C(N)=O)c(NC(=O)c2ccc(OC)cc2)s1 | 12.6% (active) |
| CCOc1ccc(NC(=O)c2ccc(NC(=O)COC(=O)c3ccc(NC(=O)CC#N)cc3)cc2)cc1 | 9.12% (inactive) |
| COCCN(CCOC)S(=O)(=O)c1ccc(/C(O)=C(\C#N)c2nc3ccccc3[nH]2)cc1 | 0.08% (inactive) |
| CC(=O)c1c(C)[nH]c(C(=O)OCC(=O)Nc2c(C)n(C)n(-c3ccccc3)c2=O)c1C | 0.41% (inactive) |
| CC[C@@H](C)[C@H](NC(=O)CCc1c(C)c2cc3c4c(oc3c(C)c2oc1=O)CCCC4)C(=O)O | 1.33% (inactive) |
| Cc1ccc2occ(/C=N/NC(=O)c3ccccc3C)c(=O)c2c1 | -0.75% (inactive) |
| O=C(c1ccc(F)cc1)c1c[nH]c(C(=O)NCc2cccnc2)c1 | -1.06% (inactive) |
| Cn1cccc1C(=O)NC(=O)COC(=O)Cc1coc2ccc3ccccc3c12 | 711% (active) |
| N#CCc1c[nH]c2ccc([N+](=O)[O-])cc12 | 14% (active) |
| O=C(N/N=C/c1sc(N2CCCCC2)nc1-c1cccs1)c1cccnc1 | -0.4% (inactive) |
| Cc1cc(C(=O)N2CCC(C(=O)O)CC2)c(C(F)(F)F)o1 | 2.93% (inactive) |
| CCc1nc(Nc2ccc3nccnc3c2)c2oc3ccccc3c2n1 | -14.2% (inactive) |
| O=C(CNC(=O)c1ccc(Br)o1)Nc1ccccc1 | 2.09% (inactive) |
| Cc1c(CN2CCCC(C(=O)c3cccc(Cl)c3)C2)c(=O)n(-c2ccccc2)n1C (stereo not given) | -0.59% (inactive) |
| COc1ccc(CNC(=O)COc2cccnc2[N+](=O)[O-])cc1 | 1.77% (inactive) |
